The list is not random: actives were taken first. Their share in the collection is about 1.6%.
KCNQ2 block – rat KCNQ2 potassium channel inhibitors, primary screen, cell-based, CHO-K1, FluxOR thallium flux, B-score; Potassium voltage-gated channel subfamily KQT member 2 (Rattus norvegicus), O88943; 20 min; hits give low values; B-score at 10 µM; 310,000 compounds, 1.1% hits; AID 2156, 2009;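 active = fluorescence ratio B-score at most minus 3 library SDs, with starting brightness B-score within 2 library SDs, cut at about -5.5 in these data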
KCNQ2 enhance – potentiators of rat KCNQ2 potassium channel; Potassium voltage-gated channel subfamily KQT member 2 (Rattus norvegicus), O88943; CHO-K1 KCNQ2, FluxOR thallium flux fluorescence; hits give high values; B-score at 10 µM; 310,000 compounds, 0.54% hits; AID 2239, 2010;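 active = fluorescence ratio B-score at least 3 SD of library B-scores, with initial fluorescence B-score within 3 of them, cut at about 5.3 in these data; same plate scores as AID 2156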;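 note: B-score of peak minus minimum over baseline fluorescence ratio after K+ and Tl+ stimulus; positive B-score means potentiation of KCNQ2 with more thallium influx and brighter signal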
Kir21 confirm – mouse Kir2.1 channel blockers, retest, confirmation, cell-based, FluxOR thallium flux, duplicate | shares compounds with KCNQ2 enhance | Kir2.1-expressing cells, FluxOR thallium flux fluorescence; hits give low values | Tl flux remaining, % of negative control (hits give low values), % at 10 µM | 2,300 compounds, 41% hits | AID 2032, 2009;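 active = Primary-screen hit whose thallium flux fell at least 3 control SD below untreated wells in both duplicates, with normal baseline fluorescence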;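 note: 0% = blank wells without stimulus and 100% = stimulated no-compound controls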
HEK293 ctr – alters thallium flux in parental HEK293 cells, Kir2.1 counter-screen | 2,300 compounds, 19% hits | FluxOR signal as % of negative control (100 = no effect), % at 10 µM | FluxOR thallium flux fluorescence; 0% = unstimulated blank wells | shares compounds with KCNQ2 enhance | AID 2105;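 active = dye signal at least 3 control SD above or below untreated wells in both duplicates, raw fluorescence within 3, either direction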;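 note: percent is based on the flux ratio of peak minus minimum fluorescence over baseline F0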
CHO-K1 Tl ctr – nonspecific thallium flux increase in parental CHO-K1, confirmation, counter-screen for KCNQ2 potentiator project, cell-based, FluxOR thallium flux, duplicate; shares compounds with KCNQ2 enhance; parental CHO-K1 cells, FluxOR thallium flux fluorescence; zero = vehicle mean+3SD, 100% = vehicle-minus-blank window; activity increase over 3SD of controls, % at 10 µM; 1,200 compounds, 43% hits;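 active = signal rise of at least 3 SD above the untreated control mean, in both duplicate wells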;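 note: counter screen of KCNQ2 potentiator hits so any rise reflects channel-independent effects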
KCNQ1 sel pot – human KCNQ1 channel potentiation off-target, confirmation, selectivity assay for KCNQ2 potentiator project, cell-based, CHO, FluxOR thallium flux; shares compounds with KCNQ2 enhance; 1,200 compounds, 28% hits; activation over 3SD threshold, % at 10 µM; CHO KCNQ1 stable, FluxOR thallium flux fluorescence; beyond 3SD, as % of vehicle-control signal;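 active = fluorescence ratio rise of at least 3 SD of vehicle wells above their mean, in both replicate wells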;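 note: 0% = vehicle mean plus 3 SD and 100% = vehicle minus unstimulated blank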
Target sequence (P51787 whole entry, looked up): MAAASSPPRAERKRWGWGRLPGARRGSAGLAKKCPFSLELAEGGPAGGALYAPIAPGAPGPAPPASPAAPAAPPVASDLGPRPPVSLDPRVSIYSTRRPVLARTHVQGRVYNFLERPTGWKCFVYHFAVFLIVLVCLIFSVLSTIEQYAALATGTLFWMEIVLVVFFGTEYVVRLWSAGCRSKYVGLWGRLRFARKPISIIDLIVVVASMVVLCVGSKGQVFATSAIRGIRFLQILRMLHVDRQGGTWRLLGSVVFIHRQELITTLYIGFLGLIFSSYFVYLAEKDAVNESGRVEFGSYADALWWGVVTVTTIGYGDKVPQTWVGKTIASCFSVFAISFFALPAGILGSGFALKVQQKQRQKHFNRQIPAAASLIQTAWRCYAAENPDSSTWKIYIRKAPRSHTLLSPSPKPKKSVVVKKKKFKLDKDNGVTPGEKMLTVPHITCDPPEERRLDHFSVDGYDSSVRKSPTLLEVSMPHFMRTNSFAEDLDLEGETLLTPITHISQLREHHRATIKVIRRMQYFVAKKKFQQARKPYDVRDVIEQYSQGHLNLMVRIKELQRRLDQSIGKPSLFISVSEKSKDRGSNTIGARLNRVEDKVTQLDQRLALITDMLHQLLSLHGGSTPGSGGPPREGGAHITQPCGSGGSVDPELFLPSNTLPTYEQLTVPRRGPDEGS
KCNQ2 pot confirm – rat KCNQ2 channel potentiators, confirmation, cell-based, CHO, FluxOR thallium flux, duplicate; shares compounds with KCNQ2 enhance; CHO-KCNQ2 cells, FluxOR thallium flux fluorescence; potentiation, less the hit threshold, % at 10 µM; 1,200 compounds, 68% hits; AID 2287, 2010;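 active = fluorescence ratio rising 3 SD or more over the vehicle control mean in both replicates, plus primary screen hit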;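 note: peak minus minimum thallium fluorescence divided by baseline after K/Tl stimulus; 0% = vehicle mean plus 3 SD and 100% = vehicle minus unstimulated blank difference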
Kir2-1 sel – mouse Kir2.1 channel activation off-target, confirmation, selectivity assay for KCNQ2 potentiator project, cell-based, HEK293, FluxOR thallium flux; shares compounds with KCNQ2 enhance; HEK293 Kir2.1, FluxOR thallium flux fluorescence; activity over 3SD threshold, % at 10 µM; 1,200 compounds, 2% hits;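 active = fluorescence ratio rise of at least 3 SD above the vehicle-control mean, seen in both replicates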;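 note: 0% = vehicle mean plus 3 SD and 100% = vehicle minus no-stimulus blank window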
KCNQ2 W236L pot – potentiators of retigabine-insensitive KCNQ2 W236L, mechanism study for KCNQ2 potentiator project, cell-based, rat KCNQ2 W236L, CHO, automated patch clamp; automated patch clamp current; AID 2558, 2010; current increase over 3SD of negative controls (%), hits give high values, % at 25 µM; shares compounds with KCNQ2 enhance; 940 compounds, 10% hits;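 active = current increase at least 3 SD of the untreated controls above them in both duplicate recordings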
* hit, by the source's call; i = inactive; x = no result given.

SMILES	KCNQ2 block	KCNQ2 enhance	Kir21 confirm	HEK293 ctr	others
Oc1c(CN2CCN(c3ccccc3)CC2)cc(Br)c2cccnc12	i	0.22	x	x
CSc1ncccc1C(=O)OCC(=O)N(CC(C)C)c1c(N)n(Cc2ccccc2)c(=O)[nH]c1=O	i	x	x	x
COC(=O)C(NC(=O)c1ccccc1)=C1C=C(C)OC(C)=C1	i	5	x	x
OCCCn1c(C2CCCN2c2nc(-c3ccc(F)cc3)cs2)nc2cc(Cl)c(N3CCCCC3)cc21 (stereo not given)	i	10*	i	i	CHO-K1 Tl ctr=-13;KCNQ1 sel pot=-8;KCNQ2 pot confirm=55*;Kir2-1 sel=-25;KCNQ2 W236L pot=i
CCOC(=O)c1nn(-c2ccc(C)cc2)c(=O)cc1OCC(=O)N1CCN(c2ccccc2)CC1	i	x	x	x
CC1(C)Cc2ccccc2-c2nc(NN)[nH]c(=O)c21	i	x	x	x
COc1ccc(Nc2nc(NCC3CCCO3)c3ccccc3n2)c(OC)c1 (stereo not given)	i	x	30%*	i
CCOc1ccccc1N1CC(C(=O)NCCOc2ccccc2OC)CC1=O (stereo not given)	i	x	x	x
CCCCN(CCCNC(=O)CN1C(=O)COc2ccc(S(=O)(=O)N3CCC(C)CC3)cc21)Cc1ccccc1	i	0.9	66%*	i
CCCCCCCCCn1c2c(c(=N)c3c1CCC3)CCC2	-6.1*	-6.1	10%*	i
CCOc1ccc(-n2ccn(CC(=O)NCCc3ccccc3)c(=O)c2=O)cc1	i	x	x	x
O=C(CN1C(=O)c2ccc(Br)cc2C1=O)NCC1CCCO1 (stereo not given)	i	0.5	x	x
O=C(CCC1CCCCC1)Nc1c2c(nn1-c1ccc(F)cc1)CS(=O)C2 (stereo not given)	i	10*	i	i	CHO-K1 Tl ctr=-31;KCNQ1 sel pot=19*;KCNQ2 pot confirm=47*;Kir2-1 sel=-31;KCNQ2 W236L pot=i
CCOc1ccc(S(=O)(=O)N(C)CC(=O)NCc2ccccn2)cc1Cl	i	1.4	x	x
Cc1occc1-c1nnc(SCC(=O)c2ccc(F)cc2)n1Cc1ccco1	i	x	x	x
N=C1/C(=C/c2cccs2)C(=O)N=C2SN=C(SCc3ccccc3)N12	i	3.9	x	x
CCC(=O)N1CCN(c2cc(N3CCCC3)c(F)cc2[N+](=O)[O-])CC1	i	0.05	x	x
Cc1ccccc1NC(=S)NC(NC(=O)COc1ccccc1)C(Cl)(Cl)Cl (stereo not given)	i	x	x	x
COCCNC(=O)/C(C#N)=C/c1ccc(OC(=O)c2cccs2)c(OC)c1	i	x	i	i
CC1(c2ccccc2)CC(C)(C)N2C(=O)/C(=C3\SC(=S)NC3=O)c3cccc1c32 (stereo not given)	i	32*	i	i	CHO-K1 Tl ctr=-22;KCNQ1 sel pot=-22;KCNQ2 pot confirm=4.3*;Kir2-1 sel=-26;KCNQ2 W236L pot=i
Nn1cc(-c2ccccc2)nc1SCC(=O)Nc1ccc(S(N)(=O)=O)cc1	i	0.47	x	x
CCCCN1CC(=O)N2[C@H](c3ccc(OC)cc3)[C@@H]3C(=O)N(CC)C(=O)[C@@H]3[C@]2(Cc2ccccc2)C1=O	i	0.33	x	x
CC1(C)Cc2c(c(N3CCOCC3)nc3snc(NC(=O)c4ccccc4)c23)CO1	i	8.6*	i	i	CHO-K1 Tl ctr=-13;KCNQ1 sel pot=-15;KCNQ2 pot confirm=28*;Kir2-1 sel=-18;KCNQ2 W236L pot=i
CCc1ccc(C(C)NC(=O)c2cccs2)cc1 (stereo not given)	i	5.3*	i	i	CHO-K1 Tl ctr=-18;KCNQ1 sel pot=46*;KCNQ2 pot confirm=-2;Kir2-1 sel=-33;KCNQ2 W236L pot=i
